Where “and” joins values, the source holds several entries; their conditions need not be identical. Equal values may be shown once. Among all 350,000 compounds or so, about 180 (0.051%) were called active.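 How the source made its calls: active means mean replicate inhibition above about 25%, with every replicate also reaching it (limit read from the data, passing the limit was not always enough); inconclusive means only one of those two criteria met; inactive means neither criterion met.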 The sample as a whole holds a higher share of actives than the screen did. Some compounds were tested as several samples or in several runs, with calls that do not always agree.
target: Protein disulfide-isomerase A6 (Homo sapiens) (UniProt Q15084); test: ERp5 (PDIA6) reductase activity blockers – biochemical, turbidity, absorbance 650 nm, single point, primary screen (AID 651711); conditions: ERp5 insulin aggregation, 90 min, at 9.99 µM, stronger effect = higher value
Sequence (Q15084 whole entry, looked up): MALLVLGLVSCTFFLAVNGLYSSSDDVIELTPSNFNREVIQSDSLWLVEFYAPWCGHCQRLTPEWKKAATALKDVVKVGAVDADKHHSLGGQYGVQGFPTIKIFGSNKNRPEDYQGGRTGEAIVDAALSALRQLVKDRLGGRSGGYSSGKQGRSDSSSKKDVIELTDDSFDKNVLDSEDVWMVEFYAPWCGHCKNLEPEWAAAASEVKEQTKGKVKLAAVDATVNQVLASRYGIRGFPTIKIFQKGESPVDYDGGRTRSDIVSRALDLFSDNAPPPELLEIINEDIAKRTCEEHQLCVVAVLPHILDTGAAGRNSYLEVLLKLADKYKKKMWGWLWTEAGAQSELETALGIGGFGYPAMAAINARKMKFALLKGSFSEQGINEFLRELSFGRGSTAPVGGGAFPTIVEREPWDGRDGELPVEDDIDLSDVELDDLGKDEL

**Q.** How did the inhibition turn out when `CO[C@@H]1CN(C)C(=O)c2cc(NS(=O)(=O)CC(F)(F)F)ccc2OC[C@H](C)N(C)C[C@H]1C` was run?
**A.** 1.29% (inactive)

**Q.** How did the inhibition turn out when `CCC(=O)N1CC(=O)N2[C@H](CO)[C@@H](c3ccc(-c4ccc(C(=O)N(C)C)cc4)cc3)[C@@H]2C1` was run?
**A.** -1.19% (inactive)

**Q.** With `Cc1cccc(-c2ccc([C@@H]3[C@H](CO)N4CCCCN(Cc5ccncc5)C[C@@H]34)cc2)c1` as the compound, how does the inhibition read?
**A.** 10.1% (inactive)

**Q.** How did the inhibition turn out when `Cc1cccc(S(=O)(=O)N(C)C[C@H]2OCc3cnnn3CCCC(=O)N([C@@H](C)CO)C[C@H]2C)c1` was run?
**A.** -7.22% (inactive) and 27.4% (active)

**Q.** For `Cc1ccc(S(=O)(=O)N(C)C[C@@H]2OCc3ccccc3-c3c(n(C)c4ccccc34)C(=O)N([C@@H](C)CO)C[C@@H]2C)cc1`, which inhibition is on record?
**A.** 3.4% (inactive)

**Q.** `C[C@@H]1CN([C@@H](C)CO)C(=O)c2cc(NC(=O)Nc3ccccc3)ccc2O[C@H]1CN(C)C(=O)Nc1ccc(F)cc1` was tested. Which inhibition did it give?
**A.** 4.96% (inactive)

**Q.** `CO[C@@H]1CN(C)C(=O)c2cc(NC(=O)c3ccccc3F)ccc2OC[C@H](C)N(C(C)=O)C[C@@H]1C` was tested. Which inhibition did it give?
**A.** 3.35% (inactive)

**Q.** Which inhibition does the source give for `Cc1noc(C)c1NC(=O)N(C)C[C@@H]1Oc2ccc(NC(=O)C3CC3)cc2C(=O)N([C@H](C)CO)C[C@@H]1C` here?
**A.** 7.46% (inactive)

**Q.** For `COc1ccc2c3c([nH]c2c1)[C@@H](CO)N(Cc1cc(F)ccc1F)CC31CN(C(=O)C2CCC2)C1`, which inhibition is on record?
**A.** 0.016% (inactive)

**Q.** With `Cc1ccc(S(=O)(=O)Nc2ccc3c(c2)C(=O)N([C@H](C)CO)C[C@H](C)[C@@H](CN(C)S(=O)(=O)c2cccs2)O3)cc1` as the compound, how does the inhibition read?
**A.** 3.96% (inactive)

**Q.** With `N#C[C@@H]1[C@H](c2ccccc2-c2ccccc2F)[C@@H](CO)N1C(=O)c1ccccn1` as the compound, how does the inhibition read?
**A.** -2.07% (inactive)

**Q.** For `COc1ccc(C#Cc2ccc([C@@H]3[C@@H](CO)N4C(=O)CN(C(=O)c5ccc(F)cc5)C[C@@H]34)cc2)cc1`, which inhibition is on record?
**A.** 6.45% (inactive)

**Q.** With `COc1ccc2c3c(n(C)c2c1)[C@@H](CO)N(CC1CC1)CC31CCN(C(=O)c2ccc3c(c2)OCO3)CC1` as the compound, how does the inhibition read?
**A.** -0.398% (inactive)

**Q.** `COc1ccc(S(=O)(=O)Nc2ccc3c(c2)CC(=O)N([C@H](C)CO)C[C@H](C)[C@H](CN(C)C(=O)Nc2ccccc2)O3)cc1` was tested. Which inhibition did it give?
**A.** 64.1% (active)

**Q.** With `CCCNC(=O)N(C)C[C@H]1Oc2cc(-c3ccncc3)ccc2S(=O)(=O)N([C@H](C)CO)C[C@@H]1C` as the compound, how does the inhibition read?
**A.** 1.24% (inactive)

**Q.** `C[C@@H]1CN([C@@H](C)CO)C(=O)c2cc(NS(=O)(=O)c3ccccc3)ccc2O[C@@H]1CN(C)Cc1ccc(C(=O)O)cc1` was tested. Which inhibition did it give?
**A.** -2.81% (inactive)

**Q.** How did the inhibition turn out when `C[C@H](CO)N1C[C@H](C)[C@@H](CN(C)C(=O)Cc2ccncc2)Oc2ncc(C3=CCCCC3)cc2C1=O` was run?
**A.** 4.38% (inactive)

**Q.** Which inhibition does the source give for `CCC(=O)N(C)C[C@@H]1Oc2cc(C#CC(C)(C)O)ccc2S(=O)(=O)N([C@@H](C)CO)C[C@@H]1C` here?
**A.** -4% (inactive)

**Q.** How did the inhibition turn out when `COc1ccc(NC(=O)N(C)C[C@@H]2Oc3ccc(NS(=O)(=O)c4ccc(OC)cc4)cc3CC(=O)N([C@H](C)CO)C[C@H]2C)cc1` was run?
**A.** 8.49% (inactive)

**Q.** With `CCC(=O)Nc1ccc2c(c1)OC[C@@H](C)N(Cc1cncnc1)C[C@H](C)[C@@H](OC)CN(C)C2=O` as the compound, how does the inhibition read?
**A.** 1.32% (inactive)

**Q.** Which inhibition does the source give for `CO[C@@H]1CN(C)C(=O)c2cc(NC(=O)c3ccccc3F)ccc2OC[C@@H](C)N(CC2CC2)C[C@H]1C` here?
**A.** -2.62% (inactive)

**Q.** With `C[C@H](NC(=O)[C@H]1N[C@H]2c3ccc(-c4ccc(C(=O)N(C)C)cc4)c(=O)n3C[C@H]2[C@@H]1CO)c1ccccc1` as the compound, how does the inhibition read?
**A.** -1.53% (inactive)

**Q.** How did the inhibition turn out when `C[C@H](CO)N1C[C@H](C)[C@@H](CN(C)Cc2ccc(C(=O)O)cc2)Oc2ccc(NS(=O)(=O)c3cn(C)cn3)cc2CC1=O` was run?
**A.** -1.33% (inactive)

**Q.** With `COc1ccc(NC(=O)Nc2cccc3c2O[C@@H](CN(C)C(=O)NC(C)C)[C@H](C)CN([C@H](C)CO)C3=O)cc1` as the compound, how does the inhibition read?
**A.** 1.64% (inactive)

**Q.** With `COc1ccc(CN(C)C[C@H]2Oc3c(NC(=O)C4CCCCC4)cccc3C(=O)N([C@@H](C)CO)C[C@H]2C)cc1` as the compound, how does the inhibition read?
**A.** 4.09% (inactive)

**Q.** Which inhibition does the source give for `C[C@H](CO)N1C[C@H](C)[C@H](CN(C)C(=O)CCC(F)(F)F)OCCCC[C@H](C)Oc2ccc(NS(=O)(=O)c3ccc(F)cc3)cc2C1=O` here?
**A.** 6.41% (inactive)

**Q.** How did the inhibition turn out when `COCCNC(=O)C[C@@H]1CC[C@H]2[C@H](COc3ccc(NS(=O)(=O)c4ccc(Cl)cc4)cc3C(=O)N2C)O1` was run?
**A.** 6.32% (inactive)

**Q.** Which inhibition does the source give for `C[C@H]1CN([C@@H](C)CO)C(=O)c2cccc(NC(=O)c3cnccn3)c2O[C@H]1CN(C)C(=O)Nc1ccccc1` here?
**A.** 2.81% (inactive)

**Q.** For `COc1ccc(S(=O)(=O)N2CC[C@@H]3[C@H](CO)Nc4ccc(C#Cc5cccc(OC)c5)cc4[C@@H]32)cc1`, which inhibition is on record?
**A.** 4.05% (inactive)

**Q.** `COc1ccccc1NC(=O)Nc1ccc2c(c1)OC[C@H](C)NC[C@H](C)[C@@H](OC)CN(C)C2=O` was tested. Which inhibition did it give?
**A.** 7.16% (inactive)

**Q.** Which inhibition does the source give for `CO[C@H]1CN(C)C(=O)c2cc(NS(=O)(=O)c3ccccc3)ccc2OC[C@@H](C)N(Cc2nccs2)C[C@@H]1C` here?
**A.** 1% (inactive)

**Q.** Which inhibition does the source give for `COc1ccc(S(=O)(=O)Nc2ccc3c(c2)C(=O)N([C@@H](C)CO)C[C@H](C)[C@H](CN(C)Cc2ccc(C(=O)O)cc2)OCCCC[C@@H](C)O3)cc1` here?
**A.** -3.93% (inactive)

**Q.** With `COc1ccc2c3c(n(C)c2c1)[C@@H](CO)NCC31CCN(CC2CCCC2)CC1` as the compound, how does the inhibition read?
**A.** 1.66% (inactive)

**Q.** Which inhibition does the source give for `CN(C)C(=O)C[C@@H]1C=C[C@H](NC(=O)Nc2cccc(F)c2)[C@H](CO)O1` here?
**A.** 0.18% (inactive)

**Q.** Which inhibition does the source give for `CC(C)NC(=O)N1CC2(C1)[C@H](c1ccccc1)[C@H](CO)N2C(=O)C1CCOCC1` here?
**A.** 0.292% (inactive)

**Q.** Which inhibition does the source give for `CO[C@H]1CN(C)C(=O)c2ccc(NC(=O)C3CCC3)cc2OC[C@@H](C)N(Cc2ccccn2)C[C@H]1C` here?
**A.** -2.1% (inactive)

**Q.** With `C[C@H]1CN([C@@H](C)CO)S(=O)(=O)c2ccc(C#CCN(C)C)cc2O[C@@H]1CN(C)Cc1ccc(F)cc1` as the compound, how does the inhibition read?
**A.** 3.33% (inactive)

**Q.** How did the inhibition turn out when `COc1ccccc1C#Cc1cnc2c(c1)C(=O)N([C@H](C)CO)C[C@H](C)[C@H](CN(C)S(=O)(=O)c1cn(C)cn1)O2` was run?
**A.** -2.62% (inactive)

**Q.** How did the inhibition turn out when `C[C@@H]1CCCCO[C@@H](CN(C)Cc2ccccc2)[C@H](C)CN([C@H](C)CO)C(=O)c2cc(NC(=O)Nc3cccc4ccccc34)ccc2O1` was run?
**A.** 0.587% (inactive)

**Q.** How did the inhibition turn out when `Cc1noc(C)c1S(=O)(=O)N(C)C[C@H]1Oc2ccc(NS(=O)(=O)c3cccs3)cc2C(=O)N([C@H](C)CO)C[C@H]1C` was run?
**A.** -0.984% (inactive)

**Q.** For `O=C1[C@@H](c2ccccc2)[C@@H](c2ccccc2)N1c1ccccc1`, which inhibition is on record?
**A.** 3.47% (inactive)

**Q.** How did the inhibition turn out when `CO[C@@H](CN(C)C(=O)c1cnccn1)[C@@H](C)CN([C@@H](C)CO)S(=O)(=O)c1ccc(Cl)cc1` was run?
**A.** 0.364% (inactive)

**Q.** With `O=C(C[C@@H]1CC[C@H](NC(=O)NC2CCCCC2)[C@H](CO)O1)NCc1ccc(F)cc1` as the compound, how does the inhibition read?
**A.** -0.201% (inactive)

**Q.** For `CO[C@@H]1CN(C)C(=O)c2cc(NC(=O)Nc3cccc(F)c3)ccc2OC[C@H](C)N(C)C[C@@H]1C`, which inhibition is on record?
**A.** 2.15% (inactive)

**Q.** For `C[C@@H]1CN([C@H](C)CO)C(=O)c2cc(NC(=O)c3ccncc3)ccc2O[C@@H](C)CCCCO[C@@H]1CN(C)CC1CC1`, which inhibition is on record?
**A.** 3.17% (inactive)

**Q.** Which inhibition does the source give for `CCCN1C[C@H](C)[C@@H](OC)CN(C)C(=O)c2cc(NS(=O)(=O)CC)ccc2OC[C@H]1C` here?
**A.** -4.64% (inactive)

**Q.** How did the inhibition turn out when `O=C(NCC[C@@H]1CC[C@@H](NS(=O)(=O)c2cccc(F)c2)[C@H](CO)O1)C1CC1` was run?
**A.** -3.52% (inactive)

**Q.** Which inhibition does the source give for `Cc1noc(C)c1S(=O)(=O)N(C)C[C@H]1Oc2ccc(NC(=O)Nc3cccc4ccccc34)cc2CC(=O)N([C@@H](C)CO)C[C@H]1C` here?
**A.** -5.17% (inactive)

**Q.** With `COc1ccccc1-c1cnc2c(c1)C(=O)N([C@H](C)CO)C[C@H](C)[C@@H](CN(C)C(=O)CC1CC1)O2` as the compound, how does the inhibition read?
**A.** -2.32% (inactive)

**Q.** `O=C(CN1CCOCC1)N[C@@H]1CC[C@@H](CCNC(=O)C2CCCCC2)O[C@@H]1CO` was tested. Which inhibition did it give?
**A.** 0.632% (inactive)

**Q.** With `Cc1ccc(S(=O)(=O)N(C)C[C@@H]2Oc3ccc(N(C)C)cc3C(=O)N([C@@H](C)CO)C[C@H]2C)cc1` as the compound, how does the inhibition read?
**A.** -2.31% (inactive)

**Q.** `C[C@@H]1CN([C@H](C)CO)C(=O)c2cc(NS(=O)(=O)c3ccc(F)cc3)ccc2O[C@@H]1CN(C)C(=O)Nc1cccc2ccccc12` was tested. Which inhibition did it give?
**A.** 13.7% (inactive)

**Q.** How did the inhibition turn out when `Cc1ccc(S(=O)(=O)Nc2ccc3c(c2)C(=O)N([C@@H](C)CO)C[C@H](C)[C@H](CN(C)C(=O)Nc2ccc(C(F)(F)F)cc2)O3)cc1` was run?
**A.** -3.11% (inactive)

**Q.** `COc1ccc(CN2C[C@@H](C)[C@H](OC)CN(C)C(=O)c3cc(NC(C)=O)ccc3OC[C@@H]2C)cc1` was tested. Which inhibition did it give?
**A.** 4.2% (inactive)

**Q.** For `Cc1cccc(S(=O)(=O)N(C)C[C@@H]2OCc3cnnn3CCCC(=O)N([C@H](C)CO)C[C@@H]2C)c1`, which inhibition is on record?
**A.** -3.09% (inactive) and 0.225% (inactive) and -3.77% (inactive)

**Q.** How did the inhibition turn out when `COc1ccc(S(=O)(=O)N(C)C[C@H]2Oc3ccc(N(C)C)cc3C(=O)N([C@@H](C)CO)C[C@@H]2C)cc1` was run?
**A.** -9.71% (inactive)

**Q.** For `CC(C)NC(=O)N[C@H]1CC[C@H](CC(=O)N2CCCCC2)O[C@@H]1CO`, which inhibition is on record?
**A.** 3.34% (inactive)

**Q.** Which inhibition does the source give for `CN1C(=O)c2cc(NC(=O)c3cnccn3)ccc2OC[C@H]2O[C@@H](CC(=O)NCC3CCCCC3)CC[C@@H]21` here?
**A.** -4.79% (inactive)

**Q.** `COc1ccc(Br)cc1/C=N/Nc1ccc(S(=O)(=O)Nc2ccccc2C(=O)O)cc1[N+](=O)[O-]` was tested. Which inhibition did it give?
**A.** -6.38% (inactive)

**Q.** How did the inhibition turn out when `C[C@H](CO)N1C[C@H](C)[C@H](CN(C)Cc2ccc(C(=O)O)cc2)OCc2cn(nn2)CCCC1=O` was run?
**A.** -4.21% (inactive)

**Q.** For `O=C(c1cccc(F)c1)N1CC[C@@H]2[C@@H](CO)Nc3ccc(C#Cc4cccc(F)c4)cc3[C@@H]21`, which inhibition is on record?
**A.** -3.07% (inactive)
